Screen size: about 310,000 compounds; about 14,000 (4.5%) showed an effect of 50% or more. The effect is printed as a negative number. The list comes from a sample in which strong results are over-represented; it also holds similar structures and randomly drawn compounds.
target: human ether-à-go-go-related gene (hERG) potassium channel (human, UniProt Q12809); test: primary screen, population patch clamp on CHO cells stably expressing hERG; higher = less effect of the substance
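Also: peak tail current of the secondary pulse compared with the same well before compound.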

Chain of human ether-à-go-go-related gene (hERG) potassium channel (Q12809 whole entry, looked up): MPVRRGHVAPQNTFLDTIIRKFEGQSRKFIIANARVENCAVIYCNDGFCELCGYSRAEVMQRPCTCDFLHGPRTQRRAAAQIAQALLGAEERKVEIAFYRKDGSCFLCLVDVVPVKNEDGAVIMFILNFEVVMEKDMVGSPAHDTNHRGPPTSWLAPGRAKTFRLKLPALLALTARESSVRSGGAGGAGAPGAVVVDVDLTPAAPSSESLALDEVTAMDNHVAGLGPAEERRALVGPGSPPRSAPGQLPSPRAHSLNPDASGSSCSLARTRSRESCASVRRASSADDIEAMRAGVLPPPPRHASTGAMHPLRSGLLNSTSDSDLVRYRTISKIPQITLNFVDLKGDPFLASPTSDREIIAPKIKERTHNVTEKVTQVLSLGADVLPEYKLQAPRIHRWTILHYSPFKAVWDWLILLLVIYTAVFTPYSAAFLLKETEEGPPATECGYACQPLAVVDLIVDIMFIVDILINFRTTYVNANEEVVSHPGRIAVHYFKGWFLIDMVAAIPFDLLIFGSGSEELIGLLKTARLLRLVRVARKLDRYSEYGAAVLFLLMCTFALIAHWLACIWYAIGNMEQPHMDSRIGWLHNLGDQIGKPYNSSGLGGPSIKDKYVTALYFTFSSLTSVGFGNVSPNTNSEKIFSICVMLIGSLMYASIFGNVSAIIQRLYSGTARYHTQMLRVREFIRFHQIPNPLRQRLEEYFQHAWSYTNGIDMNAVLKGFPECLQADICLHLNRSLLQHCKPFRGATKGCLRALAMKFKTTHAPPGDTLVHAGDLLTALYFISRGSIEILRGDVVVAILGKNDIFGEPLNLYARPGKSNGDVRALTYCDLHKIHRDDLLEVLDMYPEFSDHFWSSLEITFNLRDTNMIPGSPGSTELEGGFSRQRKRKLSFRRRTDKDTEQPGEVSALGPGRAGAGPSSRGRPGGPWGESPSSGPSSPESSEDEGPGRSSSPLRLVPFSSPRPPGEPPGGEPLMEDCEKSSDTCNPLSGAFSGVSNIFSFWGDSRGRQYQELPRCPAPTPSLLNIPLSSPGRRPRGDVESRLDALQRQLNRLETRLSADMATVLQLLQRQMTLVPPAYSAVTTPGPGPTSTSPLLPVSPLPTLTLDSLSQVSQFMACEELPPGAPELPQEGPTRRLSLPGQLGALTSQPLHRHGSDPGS

Compound	hERG current change (%, negative = inhibition) at 10uM
COc1ccc(S(=O)(=O)N2CCN(c3ccc4nnc(-c5ccccc5)n4n3)CC2)cc1	-66.4%
S=c1[nH]nc(Cc2ccccc2)n1Cc1ccco1	-5.08%
Cc1cc(=O)oc2cc(OCC(=O)NC3CC(C)(C)NC(C)(C)C3)ccc12	-34.2%
Cc1cccc(NC(=O)CCN2CC(C)CC(C)C2)c1.Cl (centres unmarked)	-49.2%
Cc1cccc(C(=O)NCCC(=O)Nc2ccc(C#N)cc2)c1	-0.169%
O=c1ccc(-c2nc3cc(Cl)ccc3n2Cc2ccccc2)c[nH]1	-73.9%
N#Cc1ccc(OCC(=O)NCC2(N3CCCCC3)CCCCC2)cc1	-78.2%
Cl.OC(COCc1ccccc1)CN1CCN(c2ccccc2F)CC1 (centres unmarked)	-45.9%
COC(=O)Cc1[nH]nc2c1C(c1c[nH]c3ccccc13)C(C#N)=C(N)O2 (centres unmarked)	17.8%
O=C(NCc1ccccc1)C1=C[C@@H](c2coc3ccccc3c2=O)C[C@@H](OCCCCO)O1	-83.1%
OCCCCO	13.7%
O=C(/C=C/c1ccccc1)N1CCOCC1	13.9%
CCc1ccc(OCC(=O)Nc2cc(S(=O)(=O)CC)ccc2O)cc1	-0.287%
Cc1cccc(CC(=O)N2CCN=C2SCc2ccc([N+](=O)[O-])cc2)c1	-11.8%
Cc1ccc2c(CN3CCOCC3)cc(=O)oc2c1	-27.6%
O.O=C(O)c1cc(=O)c2c(Cl)cc(Cl)cc2[nH]1	-51.9%

Compound	hERG current change (%, negative = inhibition) at 10uM
O=C(CSc1n[nH]c(=O)[nH]c1=O)c1ccc(Cl)cc1Cl	16.1%
CC(C)[C@H](NC(=O)NC1CCCc2ccccc21)C(=O)O (some centres unmarked)	-68.2%
CCOc1ccc(NC(=O)N2CCCC2C(=O)NCC2CCCO2)cc1 (centres unmarked)	18.5%
Oc1cccc2nc3ccccc3nc12	2.6%
CCCP(=O)(CC(=O)N(CC)CC)c1ccccc1 (centres unmarked)	12%
O=C(OCc1c(F)cccc1Cl)c1cnc2ccccc2n1	17.6%
C/C(=N\OCc1ccccc1C#N)c1cc2ccccc2o1	0.146%
Cc1oc(-c2ccc(Cl)cc2)nc1CN1CCCC(C(=O)NCCCN2CCOCC2)C1 (centres unmarked)	-19.4%
Cc1cc(NC(=O)COc2cccc(Oc3ccccc3)c2)no1	13.5%
O=C(NC(=S)NCCN1CCOCC1)c1ccc(F)cc1	-4.01%
CN(C)CCN(CC1CCCN(Cc2ccccc2F)C1)C(=O)c1ccc(Cl)cc1 (centres unmarked)	-14%
O=C(c1ccc([N+](=O)[O-])cc1)N1CCc2ccccc2C1	-44.7%
O=C(c1ccc(F)cc1)N1CCC(N2CCOCC2)CC1	-5.45%
CC(=O)C(Sc1ccc2nnc(-c3ccc(F)cc3)n2n1)C(C)=O	8.13%
O=C(c1ccc(Cl)cc1)N1CCC(O)(CSc2ccccc2)CC1	-38.1%
Cc1ccc(C(=O)c2sc3c(c2N)c(=O)[nH]c(=O)n3CCc2ccccc2)cc1	12.2%

Source: article PMC4336329 (PLoS ONE, 2015)
